What all share (assay): DAPPL (digital affinity profiling via proximity ligation, sequencing); 10 mM Tris-HCl pH 7.5, 50 mM NaCl, 1 mM DTT, 4% glycerol, room temperature, 30 min; GST-TFs on glutathione beads, 16-mer random dsDNA library, 0.1% formaldehyde crosslink after washing; high values mean tight binding
The target in one test is T1, FLI1 (Homo sapiens, UniProt Q01543 1-452).
T1 sequence: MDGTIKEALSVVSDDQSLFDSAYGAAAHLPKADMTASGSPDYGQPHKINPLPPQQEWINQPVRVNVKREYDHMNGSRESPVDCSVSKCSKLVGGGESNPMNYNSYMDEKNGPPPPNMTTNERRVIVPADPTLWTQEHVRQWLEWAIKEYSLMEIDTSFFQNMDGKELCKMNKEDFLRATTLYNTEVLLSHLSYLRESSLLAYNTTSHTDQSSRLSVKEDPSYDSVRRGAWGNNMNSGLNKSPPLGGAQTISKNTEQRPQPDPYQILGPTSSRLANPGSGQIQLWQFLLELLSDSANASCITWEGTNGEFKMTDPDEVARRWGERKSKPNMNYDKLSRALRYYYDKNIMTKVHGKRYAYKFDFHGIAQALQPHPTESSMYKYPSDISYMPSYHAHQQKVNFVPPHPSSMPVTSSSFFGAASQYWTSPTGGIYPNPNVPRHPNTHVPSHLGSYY
The following applies: protein: recombinant; tags: N-terminal GST; dsDNA, one strand shown. The procedure, abridged: (§1)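 In yeast, human transcription factors were expressed with a GST fusion, then pulled down on glutathione beads and given DNA barcodes. Pooled with a tag-only sample, they were exposed to 200 nmole of a 16-mer random double-stranded DNA library (Tris/NaCl/DTT/glycerol buffer, room temperature, 30 min), washed, crosslinked with 0.1% formaldehyde, proximity-ligated using BsaI/T4 ligase for 1 h at 37 °C, PCR-amplified and read on an Illumina NextSeq500. Each hexamer's frequency of reads for a factor, divided by the matching frequency for the tag-only sample, gives the binding signal.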

The target in a further test is T2, ELK1 (Homo sapiens, UniProt P19419 1-428).
T2 sequence: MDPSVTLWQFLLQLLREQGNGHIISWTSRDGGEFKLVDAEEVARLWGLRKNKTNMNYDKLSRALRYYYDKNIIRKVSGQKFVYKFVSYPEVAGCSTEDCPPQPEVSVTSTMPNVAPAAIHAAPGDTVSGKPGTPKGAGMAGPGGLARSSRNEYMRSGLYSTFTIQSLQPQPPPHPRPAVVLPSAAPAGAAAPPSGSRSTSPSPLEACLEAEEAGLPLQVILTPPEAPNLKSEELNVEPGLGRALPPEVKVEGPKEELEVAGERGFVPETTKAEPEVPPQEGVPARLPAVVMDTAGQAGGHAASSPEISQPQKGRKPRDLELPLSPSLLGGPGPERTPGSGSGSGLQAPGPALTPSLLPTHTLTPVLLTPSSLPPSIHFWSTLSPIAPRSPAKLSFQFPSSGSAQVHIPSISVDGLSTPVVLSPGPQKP
The note with it: protein: recombinant; tags: N-terminal GST; dsDNA, one strand shown. The procedure, abridged:
as §1

A further test concerns the target T3, GABPA (Homo sapiens, UniProt Q06546 1-454).
T3 sequence: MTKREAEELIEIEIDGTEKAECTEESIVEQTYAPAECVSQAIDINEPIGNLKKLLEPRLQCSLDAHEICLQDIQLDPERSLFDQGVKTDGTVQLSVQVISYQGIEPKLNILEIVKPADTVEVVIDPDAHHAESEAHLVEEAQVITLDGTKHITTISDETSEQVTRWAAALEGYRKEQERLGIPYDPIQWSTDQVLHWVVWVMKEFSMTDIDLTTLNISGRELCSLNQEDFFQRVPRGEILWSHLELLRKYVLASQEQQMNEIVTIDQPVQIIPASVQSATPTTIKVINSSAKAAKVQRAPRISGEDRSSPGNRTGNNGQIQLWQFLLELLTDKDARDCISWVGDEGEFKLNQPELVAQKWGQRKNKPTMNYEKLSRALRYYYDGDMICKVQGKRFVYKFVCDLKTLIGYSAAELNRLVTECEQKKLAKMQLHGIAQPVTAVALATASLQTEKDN
The note with it: protein: recombinant; tags: N-terminal GST; dsDNA, one strand shown. The procedure, abridged:
as §1

Another test has as its target T4, ERG (Homo sapiens, UniProt P11308 1-479).
T4 sequence: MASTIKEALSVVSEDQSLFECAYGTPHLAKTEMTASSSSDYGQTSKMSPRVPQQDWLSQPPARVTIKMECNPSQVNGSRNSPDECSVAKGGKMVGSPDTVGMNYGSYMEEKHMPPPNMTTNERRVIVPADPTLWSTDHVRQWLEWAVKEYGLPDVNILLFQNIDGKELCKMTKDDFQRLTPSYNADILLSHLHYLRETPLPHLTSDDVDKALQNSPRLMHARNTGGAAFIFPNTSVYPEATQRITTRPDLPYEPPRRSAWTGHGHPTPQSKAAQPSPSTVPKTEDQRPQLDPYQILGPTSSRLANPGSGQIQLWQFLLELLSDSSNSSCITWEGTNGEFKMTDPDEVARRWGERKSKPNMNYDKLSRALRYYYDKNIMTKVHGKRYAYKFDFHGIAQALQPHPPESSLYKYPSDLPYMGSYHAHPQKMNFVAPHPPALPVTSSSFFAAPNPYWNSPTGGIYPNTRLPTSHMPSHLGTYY
The note with it: protein: recombinant; tags: N-terminal GST; dsDNA, one strand shown. The procedure, abridged: as §1

The next test addresses ELF1 (Homo sapiens, UniProt P32519 1-619). The note with it: protein: recombinant; tags: N-terminal GST; dsDNA, one strand shown. The procedure, abridged: as §1
The target of a further test is T5, EHF (Homo sapiens, UniProt Q9NZC4 1-300).
T5 sequence: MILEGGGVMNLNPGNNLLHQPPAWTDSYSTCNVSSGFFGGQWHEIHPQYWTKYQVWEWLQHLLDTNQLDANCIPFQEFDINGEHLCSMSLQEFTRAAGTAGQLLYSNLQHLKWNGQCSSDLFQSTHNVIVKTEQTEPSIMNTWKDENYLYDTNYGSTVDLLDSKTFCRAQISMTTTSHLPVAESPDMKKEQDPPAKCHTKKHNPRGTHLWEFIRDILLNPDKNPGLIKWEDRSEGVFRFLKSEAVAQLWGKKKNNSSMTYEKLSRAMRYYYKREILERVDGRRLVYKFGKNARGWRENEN
The note with it: protein: recombinant; tags: N-terminal GST; dsDNA, one strand shown. The procedure, abridged: as §1

The target of the next test is SPI1 (Homo sapiens, UniProt P17947 1-270). The following applies: protein: recombinant; tags: N-terminal GST; dsDNA, one strand shown. The procedure, abridged: as §1
The target of the next test is SPIB (Homo sapiens, UniProt Q01892 1-262). The note with it: protein: recombinant; tags: N-terminal GST; dsDNA, one strand shown. The procedure, abridged:
as §1

The target of another test is T6, ELK3 (Homo sapiens, UniProt P41970 1-407).
T6 sequence: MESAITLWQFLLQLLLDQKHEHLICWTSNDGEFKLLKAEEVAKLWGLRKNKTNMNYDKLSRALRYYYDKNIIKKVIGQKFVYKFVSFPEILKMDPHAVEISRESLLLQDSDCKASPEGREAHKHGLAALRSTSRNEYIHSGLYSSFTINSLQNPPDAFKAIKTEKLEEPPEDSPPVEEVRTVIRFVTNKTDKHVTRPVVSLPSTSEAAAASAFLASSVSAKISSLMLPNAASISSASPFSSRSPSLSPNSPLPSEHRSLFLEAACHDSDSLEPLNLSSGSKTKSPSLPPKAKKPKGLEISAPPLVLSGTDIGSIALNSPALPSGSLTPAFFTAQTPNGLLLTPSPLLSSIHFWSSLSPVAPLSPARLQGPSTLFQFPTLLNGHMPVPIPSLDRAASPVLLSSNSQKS
The following applies: protein: recombinant; tags: N-terminal GST; dsDNA, one strand shown. The procedure, abridged:
as §1

A further test concerns the target T7, FEV (Homo sapiens, UniProt Q99581 1-238).
T7 sequence: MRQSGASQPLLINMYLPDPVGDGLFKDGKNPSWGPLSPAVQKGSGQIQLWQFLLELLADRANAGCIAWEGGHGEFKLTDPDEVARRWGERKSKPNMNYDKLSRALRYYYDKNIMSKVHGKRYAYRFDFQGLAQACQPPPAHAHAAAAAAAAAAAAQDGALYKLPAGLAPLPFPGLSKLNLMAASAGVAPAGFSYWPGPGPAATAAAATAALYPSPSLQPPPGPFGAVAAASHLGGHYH
The following applies: protein: recombinant; tags: N-terminal GST; dsDNA, one strand shown. The procedure, abridged:
as §1

Another test concerns the target ETV5 (Homo sapiens, UniProt P41161 1-510). The following applies: protein: recombinant; tags: N-terminal GST; dsDNA, one strand shown. The procedure, abridged: as §1
Another test concerns the target HSF1 (Homo sapiens, UniProt Q00613 1-529). The note with it: protein: recombinant; tags: N-terminal GST; chain copies: 3; dsDNA, one strand shown. The procedure, abridged: as §1
Another test addresses T8, SPIC (Homo sapiens, UniProt Q8N5J4 1-248).
T8 sequence: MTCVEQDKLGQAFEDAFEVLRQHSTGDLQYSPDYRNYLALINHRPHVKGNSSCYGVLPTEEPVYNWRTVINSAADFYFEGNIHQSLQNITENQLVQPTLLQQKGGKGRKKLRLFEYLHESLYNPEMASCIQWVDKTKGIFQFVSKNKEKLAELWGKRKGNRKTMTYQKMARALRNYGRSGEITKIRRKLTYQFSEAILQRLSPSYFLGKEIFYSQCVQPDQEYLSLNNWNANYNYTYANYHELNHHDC
The following applies: protein: recombinant; tags: N-terminal GST; dsDNA, one strand shown. The procedure, abridged:
as §1

The next test addresses ELF4 (Homo sapiens, UniProt Q99607 1-663). The following applies: protein: recombinant; tags: N-terminal GST; dsDNA, one strand shown. The procedure, abridged: as §1
A further test deals with T9, ELK4 (Homo sapiens, UniProt P28324-2 1-405).
T9 sequence: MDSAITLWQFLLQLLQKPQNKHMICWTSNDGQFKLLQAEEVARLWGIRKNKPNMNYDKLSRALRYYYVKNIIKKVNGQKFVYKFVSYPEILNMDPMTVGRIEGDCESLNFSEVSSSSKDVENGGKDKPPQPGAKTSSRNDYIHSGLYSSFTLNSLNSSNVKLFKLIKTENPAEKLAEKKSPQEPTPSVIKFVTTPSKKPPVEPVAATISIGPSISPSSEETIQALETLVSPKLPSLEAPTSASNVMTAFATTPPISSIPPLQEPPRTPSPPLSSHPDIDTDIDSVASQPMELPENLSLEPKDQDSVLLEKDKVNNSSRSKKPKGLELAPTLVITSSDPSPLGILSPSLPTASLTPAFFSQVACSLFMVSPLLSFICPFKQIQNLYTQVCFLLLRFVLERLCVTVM
The note with it: protein: recombinant; tags: N-terminal GST; dsDNA, one strand shown. The procedure, abridged: as §1

For a further test, the target named is T10, ETV2 (Homo sapiens, UniProt O00321 1-342).
T10 sequence: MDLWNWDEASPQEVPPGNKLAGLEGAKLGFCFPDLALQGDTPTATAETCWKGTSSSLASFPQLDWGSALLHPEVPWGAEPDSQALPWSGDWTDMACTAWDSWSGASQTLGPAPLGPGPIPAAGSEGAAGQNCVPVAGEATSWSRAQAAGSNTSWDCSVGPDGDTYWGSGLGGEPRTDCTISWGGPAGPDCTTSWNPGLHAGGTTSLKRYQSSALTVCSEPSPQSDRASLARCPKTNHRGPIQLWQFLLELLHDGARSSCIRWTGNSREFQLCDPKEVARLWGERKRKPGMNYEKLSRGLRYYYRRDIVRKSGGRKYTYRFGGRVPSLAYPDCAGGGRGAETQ
The following applies: protein: recombinant; tags: N-terminal GST; dsDNA, one strand shown. The procedure, abridged:
as §1

The target of the next test is T11, ELF3 (Homo sapiens, UniProt P78545 1-371).
T11 sequence: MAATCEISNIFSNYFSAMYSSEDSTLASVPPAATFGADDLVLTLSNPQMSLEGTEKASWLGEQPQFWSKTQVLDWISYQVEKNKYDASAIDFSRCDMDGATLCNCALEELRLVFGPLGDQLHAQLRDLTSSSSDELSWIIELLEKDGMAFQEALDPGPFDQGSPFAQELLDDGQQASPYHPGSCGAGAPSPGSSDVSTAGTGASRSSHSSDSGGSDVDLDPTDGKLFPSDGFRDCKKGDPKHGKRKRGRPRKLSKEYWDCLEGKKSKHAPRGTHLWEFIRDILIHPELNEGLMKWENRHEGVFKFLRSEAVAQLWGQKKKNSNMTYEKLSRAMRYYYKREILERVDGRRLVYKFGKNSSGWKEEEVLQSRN
The following applies: protein: recombinant; tags: N-terminal GST; dsDNA, one strand shown. The procedure, abridged: as §1

The target in a further test is CRX (Homo sapiens, UniProt O43186 1-299). The note with it: protein: recombinant; tags: N-terminal GST; dsDNA, one strand shown. The procedure, abridged: as §1
CRX, sequence (O43186 whole entry): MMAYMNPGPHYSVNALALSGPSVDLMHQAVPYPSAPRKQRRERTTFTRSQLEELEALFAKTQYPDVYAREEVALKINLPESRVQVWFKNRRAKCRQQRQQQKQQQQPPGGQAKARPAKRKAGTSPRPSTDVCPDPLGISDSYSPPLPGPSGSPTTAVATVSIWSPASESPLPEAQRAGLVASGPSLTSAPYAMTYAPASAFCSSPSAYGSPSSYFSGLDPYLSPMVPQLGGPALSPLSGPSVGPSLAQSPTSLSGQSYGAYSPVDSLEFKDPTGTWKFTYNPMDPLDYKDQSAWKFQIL
In another test the target is ETV1 (Homo sapiens, UniProt P50549 1-477). The note with it: protein: recombinant; tags: N-terminal GST; dsDNA, one strand shown. The procedure, abridged: as §1
ETV1, sequence (P50549 whole entry): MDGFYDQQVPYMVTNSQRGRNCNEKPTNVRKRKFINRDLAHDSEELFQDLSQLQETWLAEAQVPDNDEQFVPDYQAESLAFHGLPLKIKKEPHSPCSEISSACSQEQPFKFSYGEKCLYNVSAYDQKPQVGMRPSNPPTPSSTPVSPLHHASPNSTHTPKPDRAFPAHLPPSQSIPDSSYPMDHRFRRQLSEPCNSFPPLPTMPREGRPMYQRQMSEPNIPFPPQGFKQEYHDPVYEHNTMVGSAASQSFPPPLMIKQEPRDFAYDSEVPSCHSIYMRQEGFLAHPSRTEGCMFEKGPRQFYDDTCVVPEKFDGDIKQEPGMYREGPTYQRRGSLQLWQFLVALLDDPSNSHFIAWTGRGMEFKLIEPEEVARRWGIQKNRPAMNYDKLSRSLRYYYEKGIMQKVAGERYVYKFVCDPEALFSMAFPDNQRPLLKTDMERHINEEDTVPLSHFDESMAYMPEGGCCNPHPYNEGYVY

ELF4, sequence (Q99607 whole entry): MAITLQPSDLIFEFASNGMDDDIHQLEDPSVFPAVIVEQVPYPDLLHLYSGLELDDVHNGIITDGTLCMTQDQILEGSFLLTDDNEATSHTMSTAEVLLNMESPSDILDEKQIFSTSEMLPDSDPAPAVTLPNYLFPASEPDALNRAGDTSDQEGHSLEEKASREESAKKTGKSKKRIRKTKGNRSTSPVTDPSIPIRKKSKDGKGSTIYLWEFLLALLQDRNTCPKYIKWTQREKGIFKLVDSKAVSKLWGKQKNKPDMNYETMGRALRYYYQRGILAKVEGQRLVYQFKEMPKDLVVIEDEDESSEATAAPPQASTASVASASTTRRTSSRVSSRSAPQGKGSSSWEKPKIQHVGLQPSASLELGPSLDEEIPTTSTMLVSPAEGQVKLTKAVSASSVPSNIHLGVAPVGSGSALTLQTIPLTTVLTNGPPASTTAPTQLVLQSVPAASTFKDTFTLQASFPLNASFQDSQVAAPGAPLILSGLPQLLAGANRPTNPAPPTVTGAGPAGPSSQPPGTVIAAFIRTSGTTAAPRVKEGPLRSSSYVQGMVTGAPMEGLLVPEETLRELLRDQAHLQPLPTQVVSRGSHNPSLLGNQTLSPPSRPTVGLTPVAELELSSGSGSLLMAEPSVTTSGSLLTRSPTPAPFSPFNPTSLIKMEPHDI
SPIB, sequence (Q01892 whole entry): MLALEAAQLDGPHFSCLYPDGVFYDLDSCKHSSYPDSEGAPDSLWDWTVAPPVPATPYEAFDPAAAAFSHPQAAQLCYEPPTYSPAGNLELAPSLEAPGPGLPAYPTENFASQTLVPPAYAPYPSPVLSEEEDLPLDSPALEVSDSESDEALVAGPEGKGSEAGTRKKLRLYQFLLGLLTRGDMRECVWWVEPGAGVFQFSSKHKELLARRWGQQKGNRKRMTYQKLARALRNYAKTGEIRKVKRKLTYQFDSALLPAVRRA
ELF1, sequence (P32519 whole entry): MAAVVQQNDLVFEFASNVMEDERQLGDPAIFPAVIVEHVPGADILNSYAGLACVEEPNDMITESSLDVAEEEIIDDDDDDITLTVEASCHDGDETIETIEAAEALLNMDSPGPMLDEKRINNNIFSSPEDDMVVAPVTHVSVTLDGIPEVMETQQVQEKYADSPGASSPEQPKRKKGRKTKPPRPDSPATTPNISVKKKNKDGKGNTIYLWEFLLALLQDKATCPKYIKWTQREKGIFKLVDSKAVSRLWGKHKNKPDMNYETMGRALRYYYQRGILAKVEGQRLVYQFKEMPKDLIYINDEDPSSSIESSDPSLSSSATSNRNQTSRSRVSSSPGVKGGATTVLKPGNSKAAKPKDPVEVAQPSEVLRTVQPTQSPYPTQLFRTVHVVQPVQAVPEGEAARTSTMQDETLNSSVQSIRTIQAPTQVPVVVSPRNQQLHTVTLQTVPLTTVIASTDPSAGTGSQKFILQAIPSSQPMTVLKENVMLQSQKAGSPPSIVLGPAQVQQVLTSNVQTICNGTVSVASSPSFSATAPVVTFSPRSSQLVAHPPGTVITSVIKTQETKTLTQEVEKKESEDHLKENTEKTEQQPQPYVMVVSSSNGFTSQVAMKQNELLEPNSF
ETV5, sequence (P41161 whole entry): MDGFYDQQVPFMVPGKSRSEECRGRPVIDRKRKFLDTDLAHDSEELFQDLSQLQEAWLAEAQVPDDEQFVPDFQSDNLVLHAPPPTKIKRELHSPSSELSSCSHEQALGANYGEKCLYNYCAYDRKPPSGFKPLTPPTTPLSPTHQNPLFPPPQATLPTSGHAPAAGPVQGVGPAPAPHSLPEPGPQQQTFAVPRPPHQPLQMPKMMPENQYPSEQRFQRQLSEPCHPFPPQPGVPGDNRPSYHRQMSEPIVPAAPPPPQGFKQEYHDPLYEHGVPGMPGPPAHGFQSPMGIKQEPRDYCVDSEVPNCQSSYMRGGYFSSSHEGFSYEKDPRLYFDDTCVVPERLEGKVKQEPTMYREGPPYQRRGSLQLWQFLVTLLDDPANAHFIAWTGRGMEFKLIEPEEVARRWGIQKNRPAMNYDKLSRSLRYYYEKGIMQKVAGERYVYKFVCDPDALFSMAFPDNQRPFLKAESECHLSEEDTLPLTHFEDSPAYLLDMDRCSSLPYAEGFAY
HSF1, sequence (Q00613 whole entry): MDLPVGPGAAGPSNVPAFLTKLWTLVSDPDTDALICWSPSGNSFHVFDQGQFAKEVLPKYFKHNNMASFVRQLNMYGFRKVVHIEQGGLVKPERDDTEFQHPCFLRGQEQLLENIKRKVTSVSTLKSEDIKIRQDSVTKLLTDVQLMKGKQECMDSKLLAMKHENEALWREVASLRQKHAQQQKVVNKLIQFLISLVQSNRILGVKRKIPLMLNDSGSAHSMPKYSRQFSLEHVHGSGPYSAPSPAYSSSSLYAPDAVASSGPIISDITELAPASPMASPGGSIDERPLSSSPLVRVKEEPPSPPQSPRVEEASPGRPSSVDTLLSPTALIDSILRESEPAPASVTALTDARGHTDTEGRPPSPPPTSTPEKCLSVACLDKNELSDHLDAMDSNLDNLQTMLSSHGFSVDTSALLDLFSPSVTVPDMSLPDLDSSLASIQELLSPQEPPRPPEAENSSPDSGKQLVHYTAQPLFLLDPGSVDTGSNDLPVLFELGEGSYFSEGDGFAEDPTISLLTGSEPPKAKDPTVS

With TAGGCT, the binding signal with FLI1 is 1.22 fold enrichment (6-mer frequency, TF over GST control); in the test with ELK1, 1.18 fold enrichment (6-mer frequency, TF over GST control); with GABPA it was 1.3 fold enrichment (6-mer frequency, TF over GST control); in the test with ERG, 1.23 fold enrichment (6-mer frequency, TF over GST control); with ELF1, 1.21 fold enrichment (6-mer frequency, TF over GST control); in the test with EHF it was 1.2 fold enrichment (6-mer frequency, TF over GST control). Further, the binding signal with SPI1 is 1.19 fold enrichment (6-mer frequency, TF over GST control); in the test with SPIB, 1.1 fold enrichment (6-mer frequency, TF over GST control); with ELK3, 1.26 fold enrichment (6-mer frequency, TF over GST control); with FEV it was 1.25 fold enrichment (6-mer frequency, TF over GST control); in the test with ETV5 it was 1.19 fold enrichment (6-mer frequency, TF over GST control); with HSF1 it was 1.45 fold enrichment (6-mer frequency, TF over GST control). Moreover, the binding signal is 1.29 fold enrichment (6-mer frequency, TF over GST control) with SPIC; 1.2 fold enrichment (6-mer frequency, TF over GST control) with ELF4; 1.13 fold enrichment (6-mer frequency, TF over GST control) with ELK4; 1.09 fold enrichment (6-mer frequency, TF over GST control) with ETV2; 1.1 fold enrichment (6-mer frequency, TF over GST control) with ELF3; 1.99 fold enrichment (6-mer frequency, TF over GST control) with CRX. Moreover, the binding signal with ETV1 was 1.08 fold enrichment (6-mer frequency, TF over GST control).

The values above are taken from article PMC7862700, “An all-to-all approach to the identification of sequence-specific readers for epigenetic DNA modifications on cytosine”.
